According to PubChem BioAssay AID1851 (National Center for Advancing Translational Sciences (NCATS), 2009):
“And” between values parts separate entries of the source, which are not always exact repeats. Equal values may be shown once. Out of some 16,000 compounds screened, about 2,600 (16%) were called active. Roughly 20% stayed inconclusive and do not appear here. The call rests on the fitted dose curve; in most records, active means well fitted curve in the direction sought with a large enough effect; inconclusive means small, poorly fitted or top-dose-only effect, or effect the other way; inactive means no such curve, though single readings can be large or run the other way. A selection follows. Peptide text beside a SMILES is read from it. * marks the point of attachment. Cbz = O=C(OCc1ccccc1)*

Target: Cytochrome P450 2D6 (Homo sapiens) (UniProt P10635)
Sequence (P10635 whole entry, looked up): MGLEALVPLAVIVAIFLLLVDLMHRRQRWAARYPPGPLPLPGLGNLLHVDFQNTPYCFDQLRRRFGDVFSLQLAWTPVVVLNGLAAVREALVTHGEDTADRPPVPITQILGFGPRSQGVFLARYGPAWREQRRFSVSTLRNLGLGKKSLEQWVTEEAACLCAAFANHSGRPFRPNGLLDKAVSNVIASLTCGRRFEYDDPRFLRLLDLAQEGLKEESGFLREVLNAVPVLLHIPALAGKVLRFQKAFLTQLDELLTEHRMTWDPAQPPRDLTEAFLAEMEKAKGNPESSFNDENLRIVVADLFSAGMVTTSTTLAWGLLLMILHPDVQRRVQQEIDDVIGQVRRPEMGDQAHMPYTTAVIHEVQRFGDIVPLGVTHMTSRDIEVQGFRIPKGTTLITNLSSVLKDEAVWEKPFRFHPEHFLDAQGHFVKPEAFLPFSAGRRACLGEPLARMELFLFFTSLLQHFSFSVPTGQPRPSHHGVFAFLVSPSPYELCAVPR
Assay: Cytochrome panel assay with activity outcomes
Settings: recombinant CYP, pro-luciferin dealkylation, luminescence, p450-cyp2d6; series mostly up to 57.1 µM; activity, negative = inhibition: at the top concentration
On the % scale 0 is the no-effect control and ±100 the full control effect.

SMILES	AC50	activity, negative = inhibition
CC(=O)Nc1cc(S(=O)(=O)Nc2ccccc2)c(C)cc1C	–	-11.4% (inactive)
CSc1ncnc2c1ncn2[C@@H]1O[C@@H](CO)[C@H](O)O[C@@H]1O	–	14.1% [at 11.4 µM] (inactive)
Cn1c(C(=O)O)c(CC(=O)NCc2cccnc2)c2ccccc21	–	20.8% (inactive)
O=c1c(-c2ccccc2)nc2cncnc2n1Cc1ccccc1Cl	–	-6.57% (inactive)
COC(=O)[C@@H]1CC[C@H](C)[C@@H](c2ccc(C)cc2)N1C(=O)c1ccc(/C=N\OC[C@@H](O)[C@H]2O[C@H]3OC(C)(C)O[C@H]3[C@@H]2O)cc1	–	3.7% [at 11.4 µM] (inactive)
Cc1ccc(-c2nc3ccccc3o2)cc1NC(=O)Cc1cccs1	–	28.6% (inactive)
CC1(C)CC(O)CC(C)(C)N1CC(O)COCCOc1ccc(Br)cc1 (centres undefined)	14.1 µM (active)	–
COc1ccc(NC(=O)CC2C(=O)N(c3cccc(OC)c3)C(=O)N2C2CCCCC2)cc1 (centres undefined)	–	-8.55% (inactive)
CC1CSc2nc3sc4c(c3c(=O)n21)CCCC4 (centres undefined)	–	-12.8% (inactive)
CN1CCN(c2nc(-c3cccnc3)nc3ccccc23)CC1	10 µM (active)	–
O=c1nc(-c2ccccc2)cn[nH]1	–	5.87% (inactive)
Cc1cc(C(C)(C)C)cc(CNC2CCCCC2)c1O	0.501 µM (active)	–
CC(C)CO/N=C1/C[C@@H](O)[C@@H](O)[C@@H]2[C@@H]3C(=O)N([C@@H](C)c4ccccc4)C(=O)[C@H]3CC[C@@H]12	–	17.4% [at 11.4 µM] (inactive)
Cc1ccc(SCN2CCCCC2)cc1 (tested in a mixture with another compound)	–	-7.47% [at 11.4 µM] (inactive)
COC(=O)[C@@]1(Cc2ccc(F)cc2)[C@H]2c3cc(C(=O)N4CCCC4)n(Cc4ccccn4)c3C[C@H]2CN1C(=O)c1ccccc1	–	-14% (inactive)
CCCCOc1ccc(C(=O)N/C(=C\c2cccc([N+](=O)[O-])c2)C(=O)OCCC)cc1	–	0.716% (inactive)
CCOC(=O)N1CCC(NC(=O)C2CCN(S(=O)(=O)N3CCCC3)CC2)CC1	–	8.93% (inactive)
O=S(=O)(c1cccc2c(I)cccc12)N1CCCNCC1	10 µM (active)	–
CCN=C(N)CSS(=O)(=O)O	–	-8.26% [at 11.4 µM] (inactive)
O=C(NC1CCCCC1)C1CC=CCC1C(=O)OCC(Cl)=C(Cl)Cl (centres undefined)	–	-29.9% (inactive)
CC(=O)/C=C/c1ccc2ccccc2n1	–	-25.2% (inactive)
Cc1c(NC(=O)C(C)N2C(=O)c3ccccc3C2=O)c(=O)n(-c2ccccc2)n1C (centres undefined)	–	-3.01% (inactive)

SMILES	AC50	activity, negative = inhibition
CCCn1nnc(NC(=O)c2ccc(-c3cccc(Cl)c3)o2)n1	–	-22.4% (inactive)
Cc1ccc(/C(N)=N/OC(=O)Cc2cccs2)cc1	–	-28.3% (inactive)
CC(=O)NCCNc1ncnc2ccc(-c3c(C)noc3C)cc12	–	-9.88% (inactive)
COc1ccc(CSc2nnnn2C)cc1[N+](=O)[O-]	–	-1.53% (inactive)
Cc1ccc(S(=O)(=O)N2CCN(Cc3ccccc3C(F)(F)F)CC2)cc1	10 µM (active)	–
C=CCc1cc(C=O)cc(OC)c1OCc1ccc(Cl)cc1	–	-12.6% (inactive)
CSCCC(NC=C1C(=O)OC(C)(C)OC1=O)C(=O)O (centres undefined)	–	-5.1% (inactive)
Cc1ccccc1C(=O)Nc1ccc(N2CCOCC2)nc1	–	-3.03% (inactive)
COC(=O)C/C=C\[C@@H](C)[C@@H](/C=N\OC[C@@H](C)[C@H](OCc1ccccc1)C(C)C)OC	–	-9.09% [at 11.4 µM] (inactive)
O=C(COC(=O)c1cccc(S(=O)(=O)N2CCN(c3ccccc3)CC2)c1)NCc1ccco1	–	-24.8% (inactive)
O=C(O)/C(Cc1ccc([N+](=O)[O-])cc1)=N/O	–	6.05% [at 11.4 µM] (inactive)
Cc1ccc(CNC(=O)Cc2csc(Nc3nc(=S)[nH]c4ccccc34)n2)cc1	–	-28.3% (inactive)
CC1(C)SC(=S)N(Cc2ccc3c(c2)OCO3)C1N(O)C(=O)NC1CCCCC1 (centres undefined)	2.24 µM (active)	–
CN1[C@@H]2CC[C@H]1CC(OC(c1ccccc1)c1ccccc1)C2 (some centres undefined)	2 µM (active) and 1.26 µM (active)	–
CC(C)OCCCn1c(=S)[nH]c2ncccc2c1=O	–	-7.67% (inactive)
Cc1nc2cnc(N(C)C)nc2n(-c2ccccc2)c1=O	–	0.658% (inactive)
CC(C)Cn1c(=O)n(C)c(=O)c2[nH]cnc21	–	-4.45% (inactive)
CC(=O)c1cc(CC=C(C)C)c(O)cc1O	14.1 µM (active)	–
Cc1cc(N2CCN(C)CC2)nc2ccc(NC(=O)CCC(=O)NCc3ccco3)cc12	–	-1.82% (inactive)
Cc1cc(C)c(C#N)c(Oc2ccc(F)cc2)n1	–	9.74% (inactive)
CC(=O)OC[C@@H]1O[C@H](CCO/N=C(\C)CCN2CCc3nc(-c4ccccc4)c(-c4ccccc4)cc3C2)C=C[C@@H]1OC(C)=O	–	-10.6% [at 11.4 µM] (inactive)
O=C(Cn1c(SCC(=O)N2CCc3ccccc3C2)nc2ccccc21)NC1CCCC1	25.1 µM (active)	–

SMILES	AC50	activity, negative = inhibition
Cc1ccc(NC(=O)c2ccc(NCC3CCCO3)c([N+](=O)[O-])c2)cc1Cl (centres undefined)	–	-20.3% (inactive)
CCNc1ncc2nc(-c3ccc(Cl)cc3)c(=O)n(Cc3cccc(OC)c3)c2n1	–	1.73% (inactive)
Cc1ccc(CSc2nnc3c(n2)OC2(Nc4ccccc4-3)C(=O)Nc3ccc(F)cc32)cc1 (centres undefined)	25.1 µM (active)	–
COCCNC(=O)C1CC(c2cccc(OC)c2)=NO1 (centres undefined)	–	-0.287% (inactive)
C(/C=C\c1ccccc1)=Nc1ccc2c(c1)Cc1ccccc1-2	–	-10.4% [at 11.4 µM] (inactive)
Cc1ccc(C(=O)CSc2nc(C)cc(=O)[nH]2)cc1	–	-1.53% (inactive)
O=C(NC(=S)Nc1cccc(Cl)c1N1CCCCC1)c1ccco1	–	-24.3% (inactive)
CCC(=O)Nc1ccc2c(c1)C(=O)c1ccccc1C2=O	7.08 µM (active)	–
CN(C)C(=O)Oc1cccc([N+](C)(C)C)c1	–	3.32% (inactive)
O=C(NNC(=O)c1cc2cc3ccccc3nc2s1)c1cccc(Cl)c1	–	15.3% (inactive)
C(=N/Nc1nnc2c(n1)[nH]c1ccccc12)/c1cccnc1	–	-5% [at 11.4 µM] (inactive)
COc1cccc2c1[C@@H]1CN(CCCCn3c(=O)[nH]c4c(sc5ncc(-c6ccccc6)nc54)c3=O)C[C@H]1CO2	31.6 µM (active)	–
c1ccc(C(c2ccccc2)N2CC[C@@]3(CCCNC3)C2)cc1	15.8 µM (active)	–
N[C@@H](Cc1c[nH]c2ccc([N+](=O)[O-])cc12)C(=O)O	–	4.93% [at 11.4 µM] (inactive)
OCCn1cnc2c(SCc3ccccc3)ncnc21	–	-0.741% [at 11.4 µM] (inactive)
S=C1N(c2ccccc2)C(c2ccc(Cl)cc2)N2CCCN12 (centres undefined)	–	-9.66% (inactive)
Cc1ccc(Nc2c([N+](=O)[O-])ccc3c2=NC2(CCCCC2)N=3)cc1	25.1 µM (active)	–
Cc1cc(Cl)ccc1OCC(=O)N/N=C1\CCCc2ccccc21	–	19.9% (inactive)
C/C=C\C[C@@H](C)[C@@H](O)[C@H]1C(=O)N[C@@H](CC)C(=O)N(C)CC(=O)N(C)[C@@H](CC(C)C)C(=O)N[C@@H](C(C)C)C(=O)N(C)[C@@H](CC(C)C)C(=O)N[C@@H](C)C(=O)N[C@H](C)C(=O)N(C)[C@@H](CC(C)C)C(=O)N(C)[C@@H](CC(C)C)C(=O)N(C)[C@@H](C(C)C)C(=O)N1C	–	-14.7% (inactive)
Cc1cc(C(C)(C)C)c(OCCCN2CCOCC2)c(C(C)(C)C)c1	2 µM (active)	–
CN1CCc2c(c3ccccc3n2C)C1	12.6 µM (active)	–
CO/N=C\[C@@H](OC)[C@H](C)/C=C\CC(=O)OC	–	9.03% [at 11.4 µM] (inactive)

SMILES	AC50	activity, negative = inhibition
COC(=O)[C@@]1(Cc2ccc(F)cc2)[C@H]2c3cc(C(=O)N4CCCC4)n(CCc4ccc(OC)c(Br)c4)c3C[C@H]2CN1C(=O)c1ccccc1	–	-7.09% (inactive)
Cc1ccc(Cn2cccc(NC(=O)NC3CCCCC3)c2=O)cc1	–	-7.79% (inactive)
NC[C@](O)(CS(=O)(=O)O)c1ccc(Cl)cc1	–	17.4% (inactive)
COc1ccc(-c2nc3cnc(N4CCN(C)CC4)nc3n(Cc3ccc(F)cc3)c2=O)cc1	–	-1.05% (inactive)
Cc1cc(C)c(S(=O)(=O)n2ccc(-c3ccc(OCCN(C)c4ccccn4)cc3)n2)c(C)c1	–	18.4% (inactive)
Cc1cccc(N(CC(=O)N2CCOCC2)S(C)(=O)=O)c1	–	6.15% (inactive)
CN1CCN(CCc2ccc(Cl)c(Cl)c2)CC1	12.6 µM (active)	–
CN1CCc2nc(N)nc(-c3nc(N)nc4c3CN(C)CC4)c2C1	–	8.94% [at 11.4 µM] (inactive)
COc1ccc(-n2c(C)n[nH]c2=O)cc1OC	–	6.47% (inactive)
Cc1noc(C)c1C(=O)N1CCC[C@@]2(CCN(C(=O)NC(C)C)C2)C1	–	3.36% (inactive)
COC(=O)COc1ccc2c(-c3cccc([N+](=O)[O-])c3)cc(=O)oc2c1	–	-14.7% (inactive)
Cc1nc2ncnn2c(C)c1CCC(=O)NCCC1=CCCCC1	–	-20.4% (inactive)
CCOC(=O)c1sc(=S)n(-c2cccc(C(F)(F)F)c2)c1SC	–	11.7% (inactive)
c1cncc(-c2cccnc2)c1	–	-3.3% (inactive)
N#CCCn1c(=O)c(-c2cccs2)nc2cnc(OCc3ccccc3)nc21	–	-4.83% (inactive)
CC1CCN(C(=O)C2CCN(S(=O)(=O)c3cccc4nonc34)CC2)CC1	–	-14.6% (inactive)
Cc1ccccc1NC(=S)NN1CCN(C)CC1	–	-0.0224% (inactive)
COc1ccc(/C(C)=N/NC(=O)c2ccc(CSc3cccc4cccnc34)cc2)cc1OC	–	-9.22% (inactive)
Cc1ccc(S(=O)(=O)NCC(=O)N(CC(=O)NCc2ccco2)Cc2cccs2)cc1	3.98 µM (active)	–
CC(=O)N1CCC2(CC1)CN(Cc1ccccc1)C2	inactive	–
CC1=C(C)/C(=N\OC(=O)/C=C/c2ccccc2)C=CC1=O	–	-17.9% (inactive)
CCN1C(=O)CC(N2CCN(CC(=O)NC(C)C)CC2)C1=O (centres undefined)	–	22.1% (inactive)

SMILES	AC50	activity, negative = inhibition
C[C@H]1CC[C@H]2C(=O)N[C@H](Cc3ccccc3)C(=O)N2[C@@H]1c1ccccc1	–	-17.6% [at 11.4 µM] (inactive)
CCCNC(=O)OC[C@@H]1O[C@H](CCO/N=C(\C)CCC(=O)OC[C@@H]2O[C@H](c3ccccc3)C=C[C@@H]2Oc2ccc(OC)cc2)C=C[C@@H]1Oc1ccc(OC)cc1	–	5.63% [at 11.4 µM] (inactive)
Clc1ccc2[nH]cc(-c3nnnn3-c3ccccc3)c2c1	28.2 µM (active)	–
Cc1ccc(Nc2ccc(-n3ccnc3)nn2)cc1C	2.51 µM (active)	–
COc1cccc(N2CCN(C(=O)Nc3ccc4c(c3)NC(=O)CO4)CC2)c1	–	-13.3% (inactive)
CCOc1cc(/C=N/O)cc(Cl)c1OC	–	-0.0031% (inactive)
CCC/C=C(\CCC)C(NC(=O)Oc1ccc(F)cc1)c1ccc(C(=O)OC)cc1 (centres undefined)	–	-20.4% (inactive)
C=CCSc1nc2ccccc2n1C(=O)/C=C/c1cc(OC)c(OC)c(OC)c1	–	-18.1% (inactive)
COC(=O)CCC(NC(=O)OCc1ccccc1)C(=O)NC(CC(C)C)C(=O)OC (centres undefined) (Cbz-Glu(OMe)-Leu-OMe; configuration not given here)	–	15.2% (inactive)
COC(=O)[C@@]1(Cc2ccc(F)cc2)[C@H]2c3cc(C(=O)N4CCCC4)n(Cc4ccccc4)c3C[C@H]2CN1C(=O)c1ccccc1	–	-15.3% (inactive)
CCOC(=O)C1=C(N)n2c(s/c(=C\c3ccco3)c2=O)=C(C(=O)OCC)C1c1ccco1 (centres undefined)	–	21.8% (inactive)
C=CC[N+]1(CC#CCOC(c2ccccc2)c2ccccc2)CCOCC1	7.08 µM (active)	–
COc1cccc(-c2nc(NCCc3c[nH]c4ccc(OC)cc34)c3ccccc3n2)c1	20 µM (active)	–
Cc1nc(NC(=O)c2ccco2)sc1-c1csc(Nc2ccc(Cl)cc2Cl)n1	–	-25.3% (inactive)
O=C1Oc2ccccc2C2(O)C3CCCCCC3C12 (centres undefined)	–	-17.5% (inactive)
C[N+]1(CCC[N+]2(C)C[C@H]3[C@H](C2)[C@H]2C=C[C@@H]3CC2)CCOCC1 (some centres undefined)	–	-2.37% [at 11.4 µM] (inactive)
Cc1sc2nc(SCC(=O)C(C)(C)C)n(Cc3ccco3)c(=O)c2c1C	–	-6.32% (inactive)
Cc1ccccc1Oc1ncnc2oc(-c3ccccc3)cc12	–	-13.1% (inactive)
CC1(C)CO[C@H](CC(=O)O)CN1	0.00631 µM (active)	–
C1CCC(C(C[C@@H]2CCCCN2)C2CCCCC2)CC1	0.501 µM (active)	–
COCCn1c(=O)c(-c2cccc(C#N)c2)nc2cnc(N3CCOCC3)nc21	–	-3.05% (inactive)
